Screening data from PubChem BioAssay.
Beta cell apopt: blocks beta cell apoptosis. INS-1E cytokine-induced death, ATP luminescence, 48 h; percent of positive-control rescue, neutral wells zero. protection from apoptosis, % (no concentration beside the values). hit rate 0.8% among 300,000;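 active = Every replicate reaches about 75%, or at least half do and their mean reaches it too, limit read from the data; inconclusive = At least half of replicates reach the limit but their mean does not; inactive = Under half of replicates reach the limit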;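 also: 0% = cytokine-treated negative control wells and 100% = positive control rescue; higher means more ATP so stronger rescue from cytokine killing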
Mdm2-MdmX inh: disrupts the human Mdm2-MdmX interaction | O15151+Q00987 | SaOS-2 split-luciferase Mdm2/MdmX complementation, luminescence | inhibition, % at 8 µM | hit rate 3% among 330,000 | AID 485346;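 active = inhibition of at least 50% at 8 µM in the primary screen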
Target sequence (O15151 whole entry, looked up): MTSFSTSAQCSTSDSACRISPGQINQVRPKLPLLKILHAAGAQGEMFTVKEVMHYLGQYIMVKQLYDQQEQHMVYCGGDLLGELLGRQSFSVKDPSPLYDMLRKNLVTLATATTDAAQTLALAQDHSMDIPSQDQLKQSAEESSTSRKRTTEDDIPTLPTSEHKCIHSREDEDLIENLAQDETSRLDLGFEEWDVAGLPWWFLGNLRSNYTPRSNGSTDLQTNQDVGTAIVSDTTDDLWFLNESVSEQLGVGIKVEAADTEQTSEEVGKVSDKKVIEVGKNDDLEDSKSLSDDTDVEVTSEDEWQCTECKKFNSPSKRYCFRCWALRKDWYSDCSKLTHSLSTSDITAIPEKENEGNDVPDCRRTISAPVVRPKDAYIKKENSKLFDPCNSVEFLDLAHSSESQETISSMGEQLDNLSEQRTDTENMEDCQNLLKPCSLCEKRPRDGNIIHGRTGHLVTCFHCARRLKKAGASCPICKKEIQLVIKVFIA
Target sequence (Q00987 whole entry, looked up): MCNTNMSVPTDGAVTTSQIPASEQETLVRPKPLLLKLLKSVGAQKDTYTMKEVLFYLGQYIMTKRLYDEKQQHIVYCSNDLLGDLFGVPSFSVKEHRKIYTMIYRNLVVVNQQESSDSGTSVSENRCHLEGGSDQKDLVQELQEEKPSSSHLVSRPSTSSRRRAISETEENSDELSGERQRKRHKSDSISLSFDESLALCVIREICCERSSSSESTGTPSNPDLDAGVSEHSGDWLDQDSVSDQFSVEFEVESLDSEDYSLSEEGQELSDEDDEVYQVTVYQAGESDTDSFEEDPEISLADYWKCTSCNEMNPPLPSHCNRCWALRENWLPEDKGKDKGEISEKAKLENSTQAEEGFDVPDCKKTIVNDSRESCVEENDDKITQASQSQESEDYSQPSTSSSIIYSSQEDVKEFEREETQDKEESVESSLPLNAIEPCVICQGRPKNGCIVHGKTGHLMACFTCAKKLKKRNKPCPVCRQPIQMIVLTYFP
Calb FLC: affects C. albicans growth with fluconazole. C. albicans CaCi-2 (fluconazole-resistant clinical isolate) + fluconazole, Alamar Blue growth, 48 h. growth inhibition, % (test concentration not listed). hit rate 0.57% among 300,000. AID 1979;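 active = growth inhibition above about 58% in most replicates, limit read from the data, passing the limit was not always enough; inconclusive = exactly half the replicates above a set limit; inactive = most replicates below a set limit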;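 also: all wells also contain fluconazole at 8 µg/ml as a sub-toxic cotreatment; 0% = median of DMSO wells and 100% = median of geldanamycin control wells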
MPTP block: permeability transition pore inhibition | isolated mouse mitochondria, Ca2+ swelling absorbance, 30 min | inhibition, % at 10 µM | hit rate 1.4% among 360,000 | AID 602449;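 active = inhibition of 50% or more, scaled per plate between neutral and stimulator controls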;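 also: 0% = DMSO wells given calcium and 100% = 1 mM EGTA wells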
CSC inhib: blocks cancer stem cells. cancer stem cell-like cells viability, luminescence. inhibition, % at 7.5 µM. hit rate 1.1% among 300,000. AID 2717; in the data active = inhibition above about 75%; inconclusive = no clear call, values can overlap the other calls; tested in HMLE shEcad cells
Mdm2-MdmX conf: confirmation of human Mdm2/MdmX interaction inhibitors; shares compounds with Mdm2-MdmX inh; Mdm2-MdmX binding, luminescent assay; inhibition, % at 8 µM; hit rate 55% among 10,000; AID 489028; in the data active = inhibition above about 40%
Full FLuc ctr: full-length luciferase inhibition in Mdm2/MdmX counter-screen | shares compounds with Mdm2-MdmX inh | SaOS-2 full-length luciferase counterscreen, luminescence | inhibition, % at 8 µM | hit rate 77% among 6,200 | AID 504607;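 active = mean inhibition at 8 µM reaching about 37%, which flags the compound as non-specific, limit read from the data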;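 also: p53-null SaOS-2 cells with luciferase driven by a doxycycline-inducible promoter; compound on cells about two nights before reading with doxycycline added after day one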
Active calls of the source: *; ? = inconclusive; nt = no result given. In the library only some 4.8% were active in any assay of this set; here they are far more common.

SMILES | Beta cell apopt | Mdm2-MdmX inh | Calb FLC | MPTP block | CSC inhib | Mdm2-MdmX conf | Full FLuc ctr
Oc1ccccc1C=NC(c1ccccc1)C(O)c1ccccc1 (configuration not stated) | -7 | -3 | -30 | 3 | -12 | nt | nt
Cc1n[nH]c(C)c1Sc1ccccc1N=Cc1cc(Cl)cc([N+](=O)[O-])c1O | -6 | 16 | 10 | 37 | 13 | nt | nt
COc1cccc2cc(C(=O)Nc3ccccc3Cl)/c(=N/NS(=O)(=O)c3ccccc3)oc12 | 2 | 43 | -4 | 1 | -4 | nt | nt
C/C(=N\Nc1cc(-c2ccccc2)nc(-c2ccccc2)n1)c1ccc(O)c(C)c1 | 17 | 53* | -4 | 6 | nt | 6 | nt
COc1ccc(/C=N/Nc2nnc(-c3ncc[nH]3)c3ccccc23)cc1 | 5 | 52* | -8 | 4 | 18 | -4 | nt
Cc1ccc(Nc2c(-c3ccccn3)nc3ccc(C)cn23)cc1 | 97* | 74* | ? | 3 | 112* | 90* | 52*
Cc1cc(C)n(-c2ccc(NC(=O)C3CCCCN3Cc3cccc4c3OCO4)cc2)n1 (configuration not stated) | nt | 52* | -6 | 0 | nt | 64* | 75*
Cc1ccn2c(Nc3ccccc3C)c(-c3ccncc3)nc2c1 | -46 | 59* | 29 | -1 | -2 | 34 | nt
CNC[C@@H]1OCc2ccccc2-c2c(n(C)c3ccccc23)C(=O)N([C@H](C)CO)C[C@@H]1C | nt | nt | nt | 2 | nt | nt | nt
OC(CN1CCCCC1)CN(c1ccccc1)c1ccccc1 (configuration not stated) | 2 | 17 | -12 | 2 | -10 | nt | nt
C=C1CCC[C@]2(C)C[C@H]3OC(=O)C(CN4CCCCC4CO)[C@H]3CC12 (some centres not stated) | -82 | 66* | 1 | 0 | 33 | 55* | 38*
Cc1nn(-c2ccc(F)cc2)c(-n2cccc2)c1C(=O)N1CCN(C(=O)c2ccco2)CC1 | -6 | 4 | -7 | -1 | 3 | nt | nt
COc1ccc(N/C(N)=N/c2nc(C)cc(C)n2)cc1 | nt | nt | nt | -1 | nt | nt | nt
Cc1ccc(S(=O)(=O)Nc2cccc3cccnc23)cc1 | 35 | 99* | 7 | -1 | 78* | 99* | 52*
CC1Cc2ccccc2N1c1ncnc(N)c1[N+](=O)[O-] (configuration not stated) | -40 | 91* | 10 | 0 | -9 | 93* | 54*
COc1ccc2c(/C=C/c3cc[n+](C)cc3)c[nH]c2c1 | 59 | 22 | 0 | 1 | 0 | nt | nt
Cc1cc(N2CCOCC2)ccc1/C=C1\NC(=O)N(Cc2ccccc2F)C1=O | 8 | 71* | 2 | 1 | 11 | 10 | nt
Cc1noc2ncnc(Sc3c(Cl)cccc3Cl)c12 | -26 | 54* | 1 | 0 | 11 | 20 | nt
CCN1CCN(c2ccc(S(=O)(=O)N3CCCCC3)cc2NC(=O)c2ccc([N+](=O)[O-])o2)CC1 | 102* | 53* | -1 | -2 | 8 | 28 | nt
CCOC(=O)c1sc(NC(=O)CSc2nc(-c3ccco3)cc(C(F)(F)F)n2)c(C(=O)OCC)c1C | nt | nt | nt | 3 | nt | nt | nt
CCn1c(O)c(/C=C2\C=NN=C2c2ccc(C)cc2)sc1=S | 10 | 82* | 7 | 3 | -8 | 63* | 97*
COCCNc1nc(Nc2ccc(C#N)cc2)c2sccc2n1 | nt | nt | nt | 1 | nt | nt | nt
N=c1n(CCN2CCOCC2)c2ccccc2n1CC(=O)c1ccc(Cl)c(Cl)c1 | 17 | -18 | -6 | 0 | 18 | nt | nt
CCCCCC[N+](C)(C)CCSSCC[N+](C)(C)CCCCCC | -1 | -23 | 10 | -2 | -3 | nt | nt
Cc1cc(N2CCN(Cc3ccccc3)CC2)n2nc(C)c(-c3ccccc3)c2n1 | 1 | -3 | 1 | 6 | 65 | nt | nt
SMILES | Beta cell apopt | Mdm2-MdmX inh | Calb FLC | MPTP block | CSC inhib | Mdm2-MdmX conf | Full FLuc ctr
CC(C)(C)c1ccc(CN2N=Nc3ccccc3S2(=O)=O)cc1 | 15 | 67* | 1 | -6 | -3 | 47* | 59*
Cc1ccc(C)c(OCCCNCc2ccccc2)c1 | nt | 18 | -1 | 4 | 2 | nt | nt
C(=N\n1cnnc1)/c1ccc(OCc2ccccc2)cc1 | -1 | 15 | 27 | -1 | 4 | nt | nt
CCN(CC(=O)Nc1c(F)cccc1F)C(=O)C1CC1C (configuration not stated) | -5 | 11 | 0 | -1 | -12 | nt | nt
OCCCn1c(C2CCCN2c2nc(-c3ccc(F)cc3)cs2)nc2cc(Cl)c(N3CCCCC3)cc21 (configuration not stated) | -8 | 63* | -1 | 1 | 1 | -6 | nt
Oc1ccc(C[C@H]2CNCCN2CCc2cc(C(F)(F)F)cc(C(F)(F)F)c2)cc1 | -19 | 58* | -3 | 0 | 53 | 12 | nt
Cc1ccc(Nc2c(-c3ccccn3)nc3cc(C)ccn23)cc1 | 103* | 92* | ? | 5 | 98* | 89* | 55*
C/C=C1\NC(=O)[C@H](C)NC(=O)[C@@H](NC(=O)[C@H](Cc2ccc(O)cc2)NC(=O)[C@@H](NC(=O)/C(C)=C/C)C(C)C)[C@@H](C)OC(=O)[C@H](CC(C)C)NC(=O)[C@@H](CCC(=O)O)NC1=O | nt | nt | nt | 1 | nt | nt | nt
Nc1nc2ccc(Cl)cc2cc1C(=O)NCCCN1CCOCC1 | nt | nt | nt | -1 | nt | nt | nt
CCN(c1ccccc1)S(=O)(=O)c1ccc(Oc2ccc(-n3ccnc3)cc2)nc1 | 13 | 59* | 1 | 2 | -6 | 58* | 63*
COc1ccc(/C=C/C(=O)c2ccc(C(=O)/C=C/c3ccc(OC)c(OC)c3)cc2)cc1OC | nt | 54* | 5 | 0 | nt | 3 | nt
O=C1CN(C(=O)c2ccc(Cl)c(S(=O)(=O)N3CCc4ccccc43)c2)c2ccccc2N1 | 11 | 86* | -2 | 4 | 36 | 78* | 64*
CCOc1ccccc1CNC(=O)C1CCN(c2nnc(C)c3c(C)n(-c4ccc(C)cc4)nc23)CC1 | 59 | 100* | -4 | -1 | 18 | 76* | 5
CNC(=O)CSc1ncnc2c1cnn2-c1ccccc1 | 3 | -59 | -25 | -2 | -3 | nt | nt
Cc1ccccc1Cn1c(C)c(C(=O)N(C)Cc2ccc(F)cc2)sc1=O | nt | nt | nt | -2 | nt | nt | nt
COC(=O)c1ccc(C(=O)NC2CCCc3c2cnn3-c2ccc(C)c(C)c2)cc1 (configuration not stated) | 12 | 60* | -2 | 1 | -23 | 72* | 59*
O=C(N/N=C/c1ccccc1O)C1CC(=O)N(c2ccc(Cl)cc2)C1 (configuration not stated) | 84* | 76* | -1 | -1 | 1 | 59* | 37*
Cc1ccc(NC(=O)NNC(=O)c2cc3ccccc3cc2O)cc1 | 0 | -5 | ? | 0 | 9 | nt | nt
Cc1ccc(S(=O)(=O)Nc2cccc(C(=O)NCC(c3ccco3)N3CCCC3)c2)cc1F (configuration not stated) | -3 | -15 | 3 | 1 | -10 | nt | nt
